Source: PubChem BioAssay (NCATS)
Values joined by “and” are separate entries in the source; they are usually repeats but may differ in a detail not shown here. Identical values can stand only once. Records with an inconclusive call do not appear. Where a call stands in place of a potency, no number is given. Active and inactive are the calls of the source. Unless noted, calls come from the whole dose curve; as a rule, active = well fitted curve in the direction sought with a large enough effect; inconclusive = small, poorly fitted or top-dose-only effect, or another doubt; inactive = no such curve, though single readings can be large; an effect the other way counts as inactive or inconclusive.

Assays:
[1] = P-glycoprotein substrates identified in KB-8-5-11 adenocarcinoma cell line, qHTS therapeutic library screen (AID 1346987); note: nearly all actives have a fitted effect of over 65% in size; note: potency is the fitted concentration of half-maximal effect
How it was run: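 Human cervical adenocarcinoma KB-8-5-11 cells, selected in colchicine to over-express P-gp and assayed without it, were exposed for 72 h to titrated compounds. An ATP-based luminescent viability signal gave AC50.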

[2] = NS1 protein of Zika virus - qHTS assay to identify small molecule inhibitors in human HEK 293 cells (AID 1347053); note: nearly all actives have a fitted effect of over 55% in size; note: potency is the fitted concentration of half-maximal effect
How it was run: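 Readout was TR-FRET using paired anti-NS1 antibodies after 24 h infection of HEK 293 cells with ZIKV MR766 (MOI = 0.5). Compound preceded virus by 1 h; reduced signal reflects lower NS1 expression.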

[3] = qHTS for Inhibitors of the Functional Ribonucleoprotein Complex (vRNP) of Lassa (LASV) Arenavirus: LASV Primary Screen - GLuc reporter signal (AID 1347082; calls by dose curve; tested in HEK293 reporter line; note: nearly all actives have a fitted effect of over 60% in size; note: potency is the fitted concentration of half-maximal effect)
[4] = qHTS for Inhibitors of the Functional Ribonucleoprotein Complex (vRNP) of Lassa (LASV) Arenavirus: Viability assay - alamar blue signal for LASV Primary Screen (AID 1347083; calls by dose curve; tested in HEK293 reporter line; note: nearly all actives have a fitted effect of over 80% in size; note: potency is the fitted concentration of half-maximal effect)
[5] = qHTS for Inhibitors of the Functional Ribonucleoprotein Complex (vRNP) of Lymphocytic Choriomeningitis Arenaviruses (LCMV): Viability assay - alamar blue signal for LCMV Primary Screen (AID 1347085; calls by dose curve; tested in HEK293 reporter line; note: nearly all actives have a fitted effect of over 80% in size; note: potency is the fitted concentration of half-maximal effect)
[6] = biological target: Nucleoprotein (Lymphocytic choriomeningitis virus (strain Armstrong)) (UniProt P09992); experiment: qHTS for Inhibitors of the Functional Ribonucleoprotein Complex (vRNP) of Lymphocytic Choriomeningitis Arenaviruses (LCMV): LCMV Primary Screen - GLuc reporter signal (AID 1347086; calls by dose curve; note: nearly all actives have a fitted effect of over 70% in size; note: potency is the fitted concentration of half-maximal effect)
Chain of Nucleoprotein (Lymphocytic choriomeningitis virus (strain Armstrong)) (P09992 whole entry, looked up): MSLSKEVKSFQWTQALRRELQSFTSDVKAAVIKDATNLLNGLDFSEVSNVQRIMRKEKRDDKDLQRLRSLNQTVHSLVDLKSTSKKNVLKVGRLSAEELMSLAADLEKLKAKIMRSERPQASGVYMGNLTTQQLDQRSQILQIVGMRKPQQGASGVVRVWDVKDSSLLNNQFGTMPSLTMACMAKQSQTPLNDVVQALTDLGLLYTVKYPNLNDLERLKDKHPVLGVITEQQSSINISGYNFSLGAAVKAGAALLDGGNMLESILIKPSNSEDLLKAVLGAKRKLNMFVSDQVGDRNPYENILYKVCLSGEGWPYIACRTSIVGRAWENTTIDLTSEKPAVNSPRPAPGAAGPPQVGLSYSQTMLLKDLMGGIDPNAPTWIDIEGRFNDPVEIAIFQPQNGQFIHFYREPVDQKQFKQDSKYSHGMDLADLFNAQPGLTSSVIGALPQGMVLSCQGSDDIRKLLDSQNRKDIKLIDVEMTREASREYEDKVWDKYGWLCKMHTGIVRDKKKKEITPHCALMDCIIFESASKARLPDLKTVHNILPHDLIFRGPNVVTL

[7] = biological target: Atrial natriuretic peptide receptor 1 (Homo sapiens) (UniProt P16066); experiment: Natriuretic polypeptide receptor (hNpr1) antagonism - Pilot screen (AID 1347049; calls by dose curve;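 note: HEK293 cells with hNpr1 and GloSensor cGMP luciferase stimulated by 0.1 nM hNppA; agonist-evoked cGMP luminescence read 20 min after hNppA addition; series mostly up to about 58 µM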)
Chain of Atrial natriuretic peptide receptor 1 (Homo sapiens) (P16066 whole entry, looked up): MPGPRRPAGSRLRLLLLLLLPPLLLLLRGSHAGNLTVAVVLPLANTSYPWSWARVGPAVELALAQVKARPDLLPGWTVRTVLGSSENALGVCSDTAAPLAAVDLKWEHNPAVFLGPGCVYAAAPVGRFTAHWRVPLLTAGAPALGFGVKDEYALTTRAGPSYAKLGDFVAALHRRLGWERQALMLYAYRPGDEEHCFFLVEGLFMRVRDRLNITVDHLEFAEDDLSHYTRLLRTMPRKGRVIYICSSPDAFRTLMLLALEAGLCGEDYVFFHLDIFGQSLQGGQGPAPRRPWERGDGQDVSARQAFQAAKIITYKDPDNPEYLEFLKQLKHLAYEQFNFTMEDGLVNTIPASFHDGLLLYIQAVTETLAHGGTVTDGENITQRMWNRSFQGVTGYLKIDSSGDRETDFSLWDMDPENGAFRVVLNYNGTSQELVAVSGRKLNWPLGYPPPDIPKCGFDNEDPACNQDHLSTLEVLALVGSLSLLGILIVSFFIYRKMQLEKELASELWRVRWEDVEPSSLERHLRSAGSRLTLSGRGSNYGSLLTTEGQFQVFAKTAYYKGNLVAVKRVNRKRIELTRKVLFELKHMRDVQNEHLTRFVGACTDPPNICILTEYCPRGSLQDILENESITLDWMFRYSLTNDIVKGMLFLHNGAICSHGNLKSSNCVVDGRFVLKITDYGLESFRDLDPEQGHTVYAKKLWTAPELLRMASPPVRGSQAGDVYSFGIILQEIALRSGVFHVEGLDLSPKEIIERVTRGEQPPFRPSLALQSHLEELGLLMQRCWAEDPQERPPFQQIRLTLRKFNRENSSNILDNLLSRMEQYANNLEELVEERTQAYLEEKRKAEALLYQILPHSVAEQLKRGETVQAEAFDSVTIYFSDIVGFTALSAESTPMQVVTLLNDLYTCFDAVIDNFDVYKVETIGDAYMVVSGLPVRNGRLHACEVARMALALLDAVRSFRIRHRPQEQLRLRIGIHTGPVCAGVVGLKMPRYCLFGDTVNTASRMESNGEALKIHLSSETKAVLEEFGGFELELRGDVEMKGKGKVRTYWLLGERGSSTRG
How it was run: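 Cells expressing receptor plus cGMP biosensor are seeded and incubated overnight at 37C, then loaded with GloSensor reagent (2% final) at room temperature for 2 h. Library compounds go on for 30 min. A pre-read precedes agonist (hNppA, 0.1 nM final) and a 20-min readout.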

[8] = biological target: T1, Tyrosine-protein phosphatase non-receptor type substrate 1 (Homo sapiens) + Leukocyte surface antigen CD47 (Homo sapiens) (UniProt P78324+Q08722); experiment: CD47-SIRPalpha protein protein interaction - HTRF assay qHTS validation (AID 1347058; active = well fitted curve in the direction sought with a large enough effect in the signal ratio, not every such curve was filed as active; the % refers to the signal ratio; note: series mostly up to about 38 µM)
T1 sequence (P78324 whole entry, looked up, the tested form may be a part): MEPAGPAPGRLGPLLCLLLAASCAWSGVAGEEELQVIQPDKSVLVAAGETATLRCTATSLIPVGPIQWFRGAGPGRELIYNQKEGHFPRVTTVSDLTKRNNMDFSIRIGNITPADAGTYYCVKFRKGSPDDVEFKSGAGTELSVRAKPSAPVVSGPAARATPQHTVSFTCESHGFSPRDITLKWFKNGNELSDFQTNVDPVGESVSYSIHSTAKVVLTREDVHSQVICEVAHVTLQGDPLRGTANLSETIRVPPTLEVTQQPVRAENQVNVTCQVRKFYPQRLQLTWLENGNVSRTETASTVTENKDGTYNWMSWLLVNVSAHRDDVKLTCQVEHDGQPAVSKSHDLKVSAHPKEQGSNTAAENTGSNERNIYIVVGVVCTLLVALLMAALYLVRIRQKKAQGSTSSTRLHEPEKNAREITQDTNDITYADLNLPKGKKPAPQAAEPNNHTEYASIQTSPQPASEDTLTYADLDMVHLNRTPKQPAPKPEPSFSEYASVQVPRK
T1 sequence (Q08722 whole entry, looked up, the tested form may be a part): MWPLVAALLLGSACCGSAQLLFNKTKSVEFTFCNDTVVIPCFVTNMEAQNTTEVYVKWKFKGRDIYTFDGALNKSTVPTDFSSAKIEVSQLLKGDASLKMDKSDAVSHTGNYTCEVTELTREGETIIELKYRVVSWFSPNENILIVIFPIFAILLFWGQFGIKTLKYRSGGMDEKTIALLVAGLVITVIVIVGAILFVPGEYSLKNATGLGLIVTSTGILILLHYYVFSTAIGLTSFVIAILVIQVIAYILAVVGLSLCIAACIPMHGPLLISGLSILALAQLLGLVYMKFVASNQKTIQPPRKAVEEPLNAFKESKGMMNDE
How it was run: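 Soluble extracellular domains (6His-CD47, Avi-tag-biotinylated SIRPalpha) in PBS pH 7.4 with 0.05% IGEPAL CA-630. Compounds were preincubated 30 min at RT with CD47 and anti-His-Eu, then SIRPalpha and SAV-XL665 were added. TR-FRET 665/615 ratio.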

[9] = biological target: T1, Tyrosine-protein phosphatase non-receptor type substrate 1 (Homo sapiens) + Leukocyte surface antigen CD47 (Homo sapiens); experiment: CD47-SIRPalpha protein protein interaction - Alpha assay qHTS validation (AID 1347059);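 note: bead proximity luminescence from CD47 binding SIRPalpha after compound preincubation with SIRPalpha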
How it was run: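 In PBS (pH 7.4) with 0.05% IGEPAL CA-630, compound is preincubated with biotin-Avi-SIRPalpha ectodomain before His-CD47 ectodomain and affinity beads are added. Light-protected room-temperature incubations; AlphaScreen readout.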

[10] = biological target: Atrial natriuretic peptide receptor 2 (Homo sapiens) (UniProt P20594); experiment: Natriuretic polypeptide receptor (hNpr2) antagonism - Pilot subtype selectivity assay (AID 1347050; calls by dose curve)
Chain of Atrial natriuretic peptide receptor 2 (Homo sapiens) (P20594 whole entry, looked up): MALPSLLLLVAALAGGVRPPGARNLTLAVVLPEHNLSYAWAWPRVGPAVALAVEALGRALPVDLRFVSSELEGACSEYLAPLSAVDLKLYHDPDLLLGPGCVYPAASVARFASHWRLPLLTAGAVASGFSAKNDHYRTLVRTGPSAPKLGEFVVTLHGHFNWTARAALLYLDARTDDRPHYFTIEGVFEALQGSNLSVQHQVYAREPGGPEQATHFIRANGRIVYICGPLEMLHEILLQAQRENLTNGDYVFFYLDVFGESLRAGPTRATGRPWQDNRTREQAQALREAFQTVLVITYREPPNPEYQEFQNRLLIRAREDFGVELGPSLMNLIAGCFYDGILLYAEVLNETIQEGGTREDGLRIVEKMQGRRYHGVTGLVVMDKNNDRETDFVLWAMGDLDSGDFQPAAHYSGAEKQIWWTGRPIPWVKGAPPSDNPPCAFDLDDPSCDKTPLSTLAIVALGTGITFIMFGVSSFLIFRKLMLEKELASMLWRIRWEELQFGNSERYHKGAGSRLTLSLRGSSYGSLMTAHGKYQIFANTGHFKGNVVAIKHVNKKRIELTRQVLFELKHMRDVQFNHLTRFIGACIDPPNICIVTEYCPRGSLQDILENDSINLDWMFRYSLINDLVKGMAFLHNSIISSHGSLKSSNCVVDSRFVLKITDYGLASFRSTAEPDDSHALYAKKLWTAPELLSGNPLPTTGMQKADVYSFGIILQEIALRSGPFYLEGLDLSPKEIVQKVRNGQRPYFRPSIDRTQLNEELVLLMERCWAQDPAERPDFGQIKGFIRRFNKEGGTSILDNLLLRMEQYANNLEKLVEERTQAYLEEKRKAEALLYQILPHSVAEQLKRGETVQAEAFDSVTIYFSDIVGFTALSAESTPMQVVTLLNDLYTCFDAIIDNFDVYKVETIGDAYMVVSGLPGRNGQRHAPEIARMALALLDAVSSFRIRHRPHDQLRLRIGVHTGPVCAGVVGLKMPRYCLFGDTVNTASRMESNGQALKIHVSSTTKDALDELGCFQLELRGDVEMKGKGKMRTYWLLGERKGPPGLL
How it was run: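 Read-out: GloSensor luminescence (CCD imager), baseline vs post-stimulation. HEK293 cells expressing hNpr2; compounds pre-incubated 30-50 min at ambient temperature; hNppC 1 nM final, 20 min.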

| SMILES | Potency [1] | Potency [2] | Potency [3] | Potency [4] | Potency [5] | Potency [6] | Potency [7] | outcome [8] | Potency [9] | Potency [10] |
| --- | --- | --- | --- | --- | --- | --- | --- | --- | --- | --- |
| C1CCC(NC2CCCCC2)CC1 | inactive | inactive | inactive | inactive | inactive | inactive |  |  |  |  |
| C[C@]12CC[C@@H]3[C@@H](CCC4=CC(=O)CC[C@@H]43)[C@@H]1CC[C@@H]2OC(=O)CCc1ccccc1 | 5.8 µM (active) | inactive | inactive | inactive | inactive | inactive |  |  |  |  |
| c1ccc(C2(c3ccccc3)CC2C2=NCCN2)cc1 (stereo not given) | inactive | inactive | inactive | inactive | inactive | inactive | inactive |  |  |  |
| C[N+](C)(C)CC(=O)O | inactive | inactive | inactive | inactive | inactive | inactive |  | inactive | inactive |  |
| Cc1[nH]nc2ccc(-c3cncc(OC[C@@H](N)Cc4c[nH]c5ccccc45)c3)cc12 | 526 nM (active) and 5.17 µM (active) | 5900 nM (active) | 485 nM (active) | 172 nM (active) | 432 nM (active) | 243 nM (active) |  |  |  |  |
| C[C@]12Cc3cn[nH]c3C[C@@H]1CC[C@@H]1[C@H]2CC[C@@]2(C)[C@H]1CC[C@]2(C)O | inactive | inactive | inactive | inactive | inactive | inactive |  |  |  |  |
| COCC1(CO)C(=O)C2CCN1CC2 (stereo not given) | inactive | inactive | inactive | inactive | 12200 nM (active) |  |  |  |  |  |
| O=C1C=CC[C@@H]2[C@H]3CCCN4CCC[C@@H](CN12)[C@@H]34 | inactive | inactive | inactive | inactive | inactive | inactive |  |  |  |  |
| Cc1cc(O)ccc1Cl | inactive | inactive | inactive | inactive | inactive | inactive |  |  |  |  |
| CC(C)NCC(O)c1ccc([N+](=O)[O-])cc1 (stereo not given) | inactive | inactive | inactive | inactive | inactive | inactive |  |  |  |  |
| Nc1c(Cl)c(Cl)c(Cl)c(Cl)c1Cl | inactive | inactive | inactive | inactive | inactive | inactive |  |  |  |  |
| CC=C(C)C(=O)N[C@@H](c1ccccc1)[C@@H](O)C(=O)O[C@H]1C[C@@]2(O)[C@@H](OC(=O)c3ccccc3)[C@@H]3[C@]4(OC(C)=O)CO[C@@H]4C[C@H](O)[C@@]3(C)C(=O)[C@H](OC(C)=O)C(=C1C)C2(C)C | 0.0332 µM (active) | 3.3 nM (active) | inactive | 3.4 nM (active) |  |  |  |  |  |  |
| S=C(NC1CCCCC1)N1CCC(c2cnc[nH]2)CC1 | inactive | inactive | inactive | inactive | inactive | inactive | inactive | inactive | inactive | inactive |
| CC(C)(C)NC[C@H](O)c1ccc(O)cc1Cl | inactive | inactive | inactive | inactive | inactive | inactive |  |  |  |  |
| C#CC1(O)CCC2C3CCC4=CC(=O)CCC4(C)C3CCC21C (stereo not given) | inactive | inactive | inactive | inactive |  |  |  |  |  |  |
| C[C@]12CC[C@H]3[C@@H](CCC4=CC(=O)CC[C@@]43C)[C@H]1CC[C@H]2O | 11.8 µM (active) | inactive | inactive | inactive | inactive | inactive |  |  |  |  |
| ClC1=C(Cl)[C@]2(Cl)[C@@H]3[C@@H]4C[C@@H]([C@H]5O[C@@H]45)[C@@H]3[C@@]1(Cl)C2(Cl)Cl | inactive | inactive | inactive | inactive | inactive | inactive |  |  |  |  |
| O=S(=O)(O)C(F)(F)C(F)(F)C(F)(F)C(F)(F)F | inactive | inactive | inactive | inactive | inactive | inactive |  |  |  |  |
| C[C@H]([C@H](O)CCC(C)(C)O)[C@H]1CC[C@@]2(O)C3=CC(=O)[C@@H]4C[C@@H](O)[C@@H](O)C[C@]4(C)[C@@H]3CC[C@]12C | inactive | inactive | inactive | inactive | inactive | inactive |  |  |  |  |
| CCCCC(CC)COC(=O)c1ccccc1C(=O)OCC(CC)CCCC (stereo not given) | inactive | inactive | inactive | inactive | inactive | inactive |  |  |  |  |
| COC1=CC(C)=C[C@@H](C)[C@@H](O)[C@@H](C)CC(C)=CC=C[C@H](OC)[C@H]([C@@H](C)[C@@H](O)[C@H](C)[C@@]2(O)C[C@@H](O)[C@H](C)[C@@H](C(C)C)O2)OC1=O | 0.0148 µM (active) | 1.2 nM (active) | 109 nM (active) | 76.9 nM (active) | 34.3 nM (active) | 48.5 nM (active) |  |  |  |  |
| CN(C)[C@@H]1C(=O)C(C(N)=O)=C(O)[C@@]2(O)C(=O)C3=C(O)c4c(O)cccc4[C@@](C)(O)[C@H]3[C@H](O)[C@@H]12 | inactive | inactive | inactive | inactive | inactive | inactive |  |  |  |  |
| O=[N+]([O-])c1ccc([As](=O)(O)O)cc1 | inactive | inactive | inactive | inactive | inactive | inactive |  |  |  |  |
